Measurements taken from PubChem BioAssay (NCI).
Compounds without any hit were thinned out: in the full panel of roughly 83,000, 20% have a hit.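 Negative percent growth values reflect cell death: -40 means 40% of the cells present at the start died, and -100 means all died.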 Calls of active or inactive are those of the source. The calls were made as follows: active = growth percent below 10; inactive = the rest.

Legend:
Experiment in all cases: NCI-60 one-dose screen, 48 h (100 = growth as untreated, 0 = no growth, -100 = all killed)
Details in all cases: 10 µM unless noted
[1] = test system: HCT-15 colon
[2] = test system: HT29 colon
[3] = test system: SNB-75 CNS
[4] = test system: SNB-19 CNS
[5] = test system: U251 CNS
[6] = test system: PC-3 prostate
[7] = test system: SK-MEL-5 melanoma
[8] = test system: UACC-62 melanoma
[9] = test system: LOX IMVI melanoma
[10] = test system: SK-MEL-28 melanoma
[11] = test system: SK-MEL-2 melanoma
[12] = test system: SN12C renal
[13] = test system: UO-31 renal
[14] = test system: TK-10 renal
[15] = test system: ACHN renal
[16] = test system: CAKI-1 renal
[17] = test system: A498 renal
[18] = test system: CCRF-CEM leukemia
[19] = test system: MOLT-4 leukemia

Measured: growth

COc1cc(-n2nc(C(=O)Nc3ccc(C(=O)O)cc3)nc2-c2ccccc2)cc(OC)c1OC
inactive: [1] 89.3% | [2] 103% | [3] 94.1% | [4] 91.9% | [5] 102% | [6] 71.3% | [7] 107% | [8] 95.1% | [9] 101% | [10] 115% | [11] 106% | [12] 82.1% | [13] 58.6% | [14] 79.1% | [15] 36.1% | [16] 52.2% | [17] 62.9% | [18] 89% | [19] 95.8%

Cc1cc(C)c(S(=O)(=O)N2CCN(c3cc4c(cc3F)c(=O)c(C(=O)O)cn4C3CC3)CC2)c(C)c1
inactive: [1] 55.1% | [2] 28.3% | [3] 36.6% | [4] 66.3% | [5] 19.7% | [6] 67.9% | [7] 54.9% | [8] 76.6% | [9] 29.6% | [10] 69.1% | [11] 90.5% | [12] 13.9% | [13] 16.1% | [14] 86.5% | [15] 51.3% | [16] 67.1% | [17] 63% | [18] 37.3% | [19] 61%

NC(=S)NN=C1CCCCC1
inactive: [1] 77.7% | [2] 47.5% | [3] 105% | [4] 106% | [5] 76.4% | [6] 82.7% | [7] 99.2% | [8] 90% | [9] 77.9% | [10] 98.3% | [11] 107% | [12] 85.2% | [13] 79.8% | [14] 100% | [15] 103% | [16] 103% | [17] 87% | [18] 39.6% | [19] 68.8%

CCn1cc(C(=O)O)c(=O)c2cc(F)c(N3CCN(S(=O)(=O)c4c(C)cc(C)cc4C)CC3)cc21
inactive: [1] 71.5% | [2] 94.8% | [3] 70.8% | [4] 89.9% | [5] 83.3% | [6] 61.4% | [7] 79.5% | [8] 75.9% | [9] 61.3% | [10] 91.7% | [11] 88.7% | [12] 88.5% | [13] 33.1% | [14] 97.5% | [15] 75.8% | [16] 89.5% | [17] 78.9% | [18] 81.8% | [19] 75.9%

CCN(CC)CCSc1c2ccc(Cl)cc2nc2ccc(OC)cc12
inactive: [1] 47.4% | [2] 34.8% | [3] 110% | [4] 92% | [5] 93% | [6] 91.4% | [7] 103% | [8] 93.2% | [9] 36.7% | [10] 113% | [11] 100% | [12] 90.1% | [13] 88.5% | [14] 84.1% | [15] 87.6% | [16] 91.3% | [17] 100% | [18] 12.7% | [19] 48.1%

Nc1nc(-c2ccccc2)cs1
inactive: [1] 106% | [2] 100% | [3] 84.3% | [4] 105% | [5] 98.9% | [6] 98.1% | [7] 102% | [8] 107% | [9] 97.9% | [10] 109% | [11] 82.1% | [12] 101% | [13] 75.7% | [14] 98.5% | [15] 103% | [16] 94% | [17] 81.5% | [18] 110% | [19] 105%

Cc1cccc(NC(=O)c2sc3nc4c(cc3c2N)CCC4)c1C
active: [2] 1.41% | [17] 8.64%
inactive: [1] 20.1% | [3] 13.9% | [4] 38% | [5] 16.6% | [6] 11.2% | [7] 24.4% | [8] 28.7% | [9] 24.5% | [10] 57.8% | [11] 26.3% | [12] 41.2% | [13] 43.4% | [14] 35% | [15] 48.4% | [16] 30.5% | [18] 10.7% | [19] 22.6%

COc1ccc(C2=CC(c3ccc(Oc4ccnc5cc(Cl)ccc45)c(OC)c3)c3c(nc(OC)[nH]c3=O)N2)cc1 (configuration not stated)
inactive: [1] 44.5% | [2] 50.5% | [3] 73.1% | [4] 75.1% | [5] 67.7% | [6] 54.9% | [7] 74.6% | [8] 51.9% | [9] 52.7% | [10] 91.1% | [11] 91.9% | [12] 63.7% | [13] 56.5% | [14] 98.5% | [15] 57.3% | [16] 82.9% | [17] 69.6% | [18] 26.8%
active: [19] 7.77%
